# High-throughput results (PubChem)
# A selection: hits, their analogues and other compounds. The true share with any hit is near 13%.
# USP17 inh: inhibitors of human USP17 deubiquitinase; purified USP17, Ub-rhodamine cleavage fluorescence, 3 h; inhibition, % at 50 µM; 6.5% of 47,000 active; A8MUK1
# USP10 inh: blocks human USP10 ubiquitin-rhodamine cleavage. AID 1645856. Q14694. 1.1% of 47,000 active. purified USP10, Ub-rhodamine fluorescence, 60 min. inhibition, % at 20 µM
# USP28 inh: human USP28 deubiquitinase inhibition; purified USP28, Ub-rhodamine cleavage fluorescence, 30 min; inhibition, % at 25 µM; 3% of 47,000 active; Q96RU2
# USP8 block: human USP8 deubiquitinase inhibition. P40818. purified USP8, Ub-rhodamine cleavage fluorescence, 30 min. inhibition, % at 20 µM. 4.2% of 47,000 active. AID 1645853
# OTUD3 inh: human OTUD3 deubiquitinase inhibition | inhibition, % at 25 µM | 0.7% of 47,000 active | purified OTUD3, Ub-rhodamine fluorescence, 2 h
# USP30 inh: blocks human USP30 ubiquitin-rhodamine cleavage; Q70CQ3; purified USP30, Ub-rhodamine cleavage fluorescence; inhibition, % at 25 µM; AID 1645860; 5.3% of 47,000 active
# Target sequence (Q70CQ3 whole entry, looked up): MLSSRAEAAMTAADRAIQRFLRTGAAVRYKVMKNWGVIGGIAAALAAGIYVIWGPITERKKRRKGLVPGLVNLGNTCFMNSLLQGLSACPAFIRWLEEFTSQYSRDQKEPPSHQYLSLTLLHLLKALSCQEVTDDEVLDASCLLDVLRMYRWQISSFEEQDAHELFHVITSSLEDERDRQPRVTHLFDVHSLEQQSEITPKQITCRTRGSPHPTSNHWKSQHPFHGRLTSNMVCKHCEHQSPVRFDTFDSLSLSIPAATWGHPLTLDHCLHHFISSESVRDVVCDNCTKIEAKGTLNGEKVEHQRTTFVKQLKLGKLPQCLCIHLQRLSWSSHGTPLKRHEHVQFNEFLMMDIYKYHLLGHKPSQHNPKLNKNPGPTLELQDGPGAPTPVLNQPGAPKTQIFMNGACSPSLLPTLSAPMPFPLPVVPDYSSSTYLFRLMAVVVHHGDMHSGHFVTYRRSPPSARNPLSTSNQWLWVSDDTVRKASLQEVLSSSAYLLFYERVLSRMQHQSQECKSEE
# * marks the source's active call; other numbers are inactive results; i = inactive; / = not tested or not shown. No stated cut-off is given here; in the data, active means inhibition above about 30%; inactive means the rest.
SMILES,USP17 inh,USP10 inh,USP28 inh,USP8 block,OTUD3 inh,USP30 inh
COc1ccc(-c2ccnc(-c3ccc(OCc4cccc(F)c4)cc3)n2)cc1,56*,0,12,19,22,41*
NC(=O)CSc1nc2nccnc2c(=O)n1Cc1ccc(F)cc1,-21,-6,-10,-54,-11,-37
CCC(=O)Nc1nc(-c2ccc(C)cc2)ns1,46*,0,6,3,-9,-80
Cc1ccc(S(=O)(=O)Nc2cccc(Cl)c2)cc1NC(=O)CCC(=O)c1ccc(Cl)cc1,0,34*,-12,7,0,18
COC(=O)c1cc(Br)c(NC(=O)c2ccco2)cc1OC,39*,1,17,-1,18,20
CC(NC(=O)N(Cc1ccccc1)CC1CC=CCC1)(C(F)(F)F)C(F)(F)F (centres undefined),7,2,-1,13,11,-1
COCCn1c(=O)[nH]c2cc(C(=O)Nc3cc(OC)c(OC)c(OC)c3)ccc2c1=O,3,2,13,-7,0,10
Cc1ccc(CN2C(=O)c3cc4ccccc4n3CC2(C)C(=O)NCc2ccccc2)o1 (centres undefined),64*,7,8,5,-13,30
CC1=CC2N(c3ccccc31)C(C(=O)C(C)(C)C)C(C(=O)c1ccc3c(c1)OCO3)C21C(=O)Nc2ccccc21 (centres undefined),22,-3,-22,68*,-38,-184
O=C(NCc1nc(-c2ccc3c(c2)[nH]c(=O)n3C2CCCC2)no1)c1ccccc1,58*,-4,0,49*,-20,-55
O=C1[C@@H]2CCCN2c2ncccc2N1Cc1c(Cl)cccc1Cl,-6,-4,-4,-7,-12,-15
c1cncc(-c2cnc3sc(NCc4ccc5c(c4)OCO5)nn23)c1,61*,30*,87*,37*,60*,101*
COc1cc(C2C(C(=O)NCc3ccccc3)=C(C)Nc3ncnn32)cc(OC)c1OC (centres undefined),6,2,-12,-58,-9,10
Cc1cc(C)c(O)c(-c2cc(C(=O)Nc3ccccc3Cl)[nH]n2)c1,68*,25,19,97*,11,46*
COc1ccc(-n2c(COc3cccc4c3OC(C)(C)C4)nc3ccccc32)cc1,-3,-1,9,-200,7,3
CNc1nc(C2CCCN(C(=O)c3cc(C4CC4)on3)C2)nc2c1CCN(C)C2 (centres undefined),-27,-3,-76,36*,-37,-196
Cc1c(C(=O)NCCCn2ccnc2)oc2c1/C(=N\O)CC(C)(C)C2,6,1,6,5,12,15
O=C(COC(=O)c1ccc2ncsc2c1)Nc1ccccc1F,61*,3,2,-25,-4,0
O=C1c2c(O)c(Cl)cc3c2[C@@]2(Oc4ccc(O)c5c4[C@]3(O2)[C@@H]2O[C@@H]2C5=O)[C@@H]2O[C@H]12,80*,40*,90*,27,89*,44*
CC(Sc1nnc(-c2ccncc2)o1)C(=O)Nc1ccc(F)cc1 (centres undefined),4,0,-6,-4,-2,-1
COc1ccc(C(=O)Nc2cc(-c3cccnc3)no2)cn1,0,3,0,-2,-1,15
O=C(c1ccc(Cl)cc1)C1CCN(C(=O)c2cnc3ccccc3n2)CC1,-2,-3,0,-41,0,-15
c1ccc2c(c1)N=C(c1ccc3c(c1)OCO3)CCN2,41*,-7,13,78*,-14,-60
O=S1(=O)CCN(Cc2cccnc2)c2c(Oc3ccccc3F)nc(F)c(Cl)c21,13,-1,2,15,-7,12
CN(C(=O)Cn1c(=O)n(-c2ccc(Cl)cc2)c(=O)c2c3c(sc21)CCCC3)C1CCCCC1,41*,2,20,1,20,32*
